# Data reported in the supplement of paper PMC6992640.
# ± gives the standard deviation of the averaged measurements.
# Tested on: WHIM30 (cells of a triple-negative basal-like breast cancer xenograft)
# Test: cell viability (% of vehicle); higher = less cytotoxic
# Conditions: 10 µM; 72 h
# 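Note: PDX cells carrying CMV promoter-driven luciferase, viability read as total photon flux per second by IVIS imaging following D-luciferin, vehicle control 0.1% DMSO.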
row,SMILES,cell viability
1,C=CC[C@@H]1/C=C(\C)C[C@H](C)C[C@H](OC)[C@H]2O[C@@](O)(C(=O)C(=O)N3CCCC[C@H]3C(=O)O[C@H](/C(C)=C/[C@@H]3CC[C@@H](O)[C@H](OC)C3)[C@H](C)[C@@H](O)CC1=O)[C@H](C)C[C@@H]2OC [Tacrolimus (FK506)],166 ± 19
2,O=C1CCC(N2C(=O)c3ccccc3C2=O)C(=O)N1 (configuration not stated) [Thalidomide],145 ± 15
3,COc1cc2nc(N3CCN(C(=O)c4ccco4)CC3)nc(N)c2cc1OC.Cl [Prazosin HCl],114 ± 1.7
4,Oc1ccc(OC2CCCCO2)cc1 (configuration not stated) [Deoxyarbutin],117 ± 11
5,COc1ccccc1N1CCN(CCCNc2cc(=O)n(C)c(=O)n2C)CC1.Cl [Urapidil HCl],111 ± 3.3
6,O=C(O)CCC(=O)O.O=C(OC1CN2CCC1CC2)N1CCc2ccccc2C1c1ccccc1 (configuration not stated) [Solifenacin succinate],87.6 ± 3.7
7,COc1ccc(O)cc1 [Mequinol],100 ± 2.8
8,CCC(CO)NCCNC(CC)CO.Cl.Cl (configuration not stated) [Ethambutol HCl],153 ± 7.2
9,CC(NC(=O)C(O)C(C)C)C(=O)NC1C(=O)N(C)CCc2ccccc21 (configuration not stated),184 ± 11
10,CC12CCC3c4ccc(OC(=O)c5ccccc5)cc4CCC3C1CCC2O (configuration not stated) [Estradiol Benzoate],138 ± 13
11,"CC(CN1CC(=O)NC(=O)C1)N1CC(=O)NC(=O)C1.Cl (configuration not stated) [Dexrazoxane HCl (ICRF-187, ADR-529)]",114 ± 1.9
12,CCC1OC(=O)C(C)C(OC2CC(C)(OC)C(O)C(C)O2)C(C)C(OC2OC(C)CC(N(C)C)C2O)C(C)(O)CC(C)C2NC(COCCOC)OC(C2C)C1(C)O (configuration not stated) [Dirithromycin],92.4 ± 3.8
13,Cc1nc2c([nH]1)CCN(C(=O)c1ccc(NC(=O)c3ccccc3-c3ccccc3)cc1)c1ccccc1-2.Cl [Conivaptan HCl],141 ± 2
14,COc1nc(C)nc(Cl)c1NC1=NCCN1 [Moxonidine],118 ± 8.7
15,CC(=O)OCC(=O)NCCCOc1cccc(CN2CCCCC2)c1.Cl [Roxatidine Acetate HCl],128 ± 15
16,Clc1ccc2c(c1)C(N1CCNCC1)=Nc1ccccc1O2 [Amoxapine],197 ± 18

row,SMILES,cell viability
1,CCCNS(=O)(=O)Nc1ncnc(OCCOc2ncc(Br)cn2)c1-c1ccc(Br)cc1 [Macitentan],101.4 ± 0.41
2,OCC(O)C(O)C(O)CO (configuration not stated) [Xylitol],83.1 ± 8.9
3,CCCc1ncc(C[n+]2ccccc2C)c(N)n1.Cl.[Cl-] [Amprolium HCl],99.4 ± 13
4,Cc1c(O)c(=O)ccn1C [Deferiprone],89.2 ± 3.3
5,NC(=O)N1c2ccccc2CC(=O)c2ccccc21 [Oxcarbazepine],159 ± 3.8
6,CCC(C)C(=O)OC1CCC=C2C=CC(C)C(CCC3CC(O)CC(=O)O3)C21 (configuration not stated) [Mevastatin],136 ± 4.6
7,CC(=O)OC1(C(C)=O)CCC2C3CC(C)C4=CC(=O)CCC4(C)C3CCC21C (configuration not stated) [Medroxyprogesterone acetate],184 ± 9.5
8,CNC(C)C1CCC(N)C(OC2C(N)CC(N)C(OC3OCC(C)(O)C(NC)C3O)C2O)O1.O=S(=O)(O)O (configuration not stated) [Gentamycin Sulfate],116 ± 21
9,COc1ccc(CC2c3cc(OC)c(OC)cc3CC[N+]2(C)CCC(=O)OCCCCCOC(=O)CC[N+]2(C)CCc3cc(OC)c(OC)cc3C2Cc2ccc(OC)c(OC)c2)cc1OC.O=S(=O)([O-])c1ccccc1.O=S(=O)([O-])c1ccccc1 (configuration not stated) [Cisatracurium Besylate],120 ± 7
10,NCCCCCC(=O)O [(6-)ε-Aminocaproic acid],155 ± 23
11,CC12CCC3=C4CCC(=O)C=C4CCC3C1CCC2(O)CC#N (configuration not stated) [Dienogest],139 ± 9
12,COC(=O)Nc1nc2ccc(S(=O)c3ccccc3)cc2[nH]1 (configuration not stated) [Oxfendazole],139 ± 8.4
13,Cc1cn(C2CC(N=[N+]=[N-])C(CO)O2)c(=O)[nH]c1=O (configuration not stated) [Zidovudine],144 ± 7.7
14,CCN(CCO)CCCC(C)Nc1ccnc2cc(Cl)ccc12.O=S(=O)(O)O (configuration not stated) [Hydroxychloroquine Sulfate],101.7 ± 0.69
15,CC1(C)SC2C(NC(=O)C(N)c3ccccc3)C(=O)N2C1C(=O)[O-].[Na+] (configuration not stated) [Ampicillin],112 ± 20
16,CC(O)(P(=O)(O)O)P(=O)(O)O [Etidronate],111 ± 11
